Screening results (PubChem BioAssay)
Shown are actives, neighbours in structure and some others; about 7% of the full set was active somewhere.
NR3A LBD binder: modulators (binders) of human NR3A ligand-binding domain | NR3A LBD differential scanning fluorimetry, Tm shift; 0% = protein alone, 100% = glycine-bound protein | Tm shift relative to glycine control, % at 25 µM | 2.5% of 340,000 active;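 active = melting temperature shift of at least 10% of the positive control shift, at one fixed dose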
AHR act: human AHR activation. P35869. AHR-responsive luciferase reporter cells, luminescence. activation, % at 5 µM. 2.5% of 320,000 active. AID 2796; in the data active = activation above about 47%
proKLK7 act: activators of human kallikrein-7 zymogen. purified proKLK7, EDANS-DABCYL substrate fluorescence; 100% is mature enzyme control, 0% vehicle. activation, % at 7 µM. 0.9% of 370,000 active;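 active = activation above the mean of all tested compounds plus 3 SD, computed per campaign excluding outliers beyond control limits, cut at about 13% in these data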
Target sequence (P49862 whole entry, looked up): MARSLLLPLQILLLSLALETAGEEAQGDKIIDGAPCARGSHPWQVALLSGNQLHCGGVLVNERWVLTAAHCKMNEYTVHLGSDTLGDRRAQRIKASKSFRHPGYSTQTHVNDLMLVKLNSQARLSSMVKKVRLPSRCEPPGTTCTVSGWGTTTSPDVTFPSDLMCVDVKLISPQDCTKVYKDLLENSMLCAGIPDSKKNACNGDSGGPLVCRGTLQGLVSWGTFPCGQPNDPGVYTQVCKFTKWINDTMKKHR
ADAM10 inh: ADAM10 inhibition, QFRET primary screen | recombinant ADAM10, EDANS/DABCYL FRET peptide cleavage, 3 h | AID 720582 | inhibition, % at 7 µM | 0.62% of 370,000 active | O14672;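 active = inhibition above a per-campaign cutoff equal to the mean of compounds falling between control-based bounds plus 3 SD, cut at about 20% in these data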
ADAM17 inh: inhibits human ADAM17; 0.83% of 370,000 active; inhibition, % at 6.95 µM; recombinant ADAM17, EDANS/DABCYL FRET peptide cleavage; P78536;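 active = inhibition above the mean of compounds lying between control limits plus 3 SD, set per campaign, cut at about 8.5% in these data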
rCAG RNA binder: molecules binding r(CAG) RNA repeats | AID 651821 | 1.3% of 370,000 active | r(CAG) RNA repeat, TO-PRO-1 dye displacement fluorescence | inhibition, % at 3 µM;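 active = inhibition above the plate cutoff, the mean of all test compounds on that plate plus 3 SD, cut at about 35% in these data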;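 note: higher means more dye released from RNA so lower well fluorescence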
Numbers stand for hits.

For COc1ccc(C(=O)Nc2ccc(S(=O)(=O)Nc3cc(C)nc(C)n3)cc2)cc1 the results were NR3A LBD binder inactive, AHR act inactive, proKLK7 act inactive, ADAM10 inh inactive, ADAM17 inh inactive and rCAG RNA binder inactive.
For O=C(CSc1ccc2nnc(-c3ccccn3)n2n1)Nc1ccc2c(c1)OCO2 the results were NR3A LBD binder inactive, AHR act 53, proKLK7 act inactive, ADAM10 inh inactive, ADAM17 inh inactive and rCAG RNA binder inactive.
For COc1ccc(CNS(=O)(=O)c2cc3c(cc2Br)CC(C)N3C(C)=O)cc1 (configuration not stated) the results were proKLK7 act inactive, ADAM10 inh inactive, ADAM17 inh inactive and rCAG RNA binder inactive.
O=C(c1cccc(Oc2ccccc2)c1)N1CCC(Oc2cccnc2)CC1 was read as proKLK7 act inactive, ADAM10 inh inactive, ADAM17 inh inactive and rCAG RNA binder inactive.
For Fc1ccc2nc(Nc3ccccc3)sc2c1 the results were NR3A LBD binder 19, AHR act inactive, proKLK7 act inactive, ADAM10 inh inactive, ADAM17 inh inactive and rCAG RNA binder inactive.
`COc1cc2c(cc1NC(=O)COC(=O)[C@@H](NS(=O)(=O)c1cccc(Cl)c1)C(C)C)oc1ccccc12` gave NR3A LBD binder inactive, AHR act 57, proKLK7 act inactive, ADAM10 inh inactive, ADAM17 inh inactive and rCAG RNA binder inactive.
For COCc1nc(-c2ccc(-c3ccc(OC)cc3)nc2OC)no1 the results were NR3A LBD binder 30.9, AHR act inactive, proKLK7 act inactive, ADAM10 inh inactive, ADAM17 inh inactive and rCAG RNA binder inactive.
For c1csc(CCNc2ncnc3sc4c(c23)CCC4)c1 the results were NR3A LBD binder inactive, AHR act inactive, proKLK7 act inactive, ADAM10 inh inactive, ADAM17 inh inactive and rCAG RNA binder inactive.
`O=C(OC12CCCN(C1)/C(=C/c1cccc(Cl)c1)C2)C1CCCCC1` (configuration not stated) gave proKLK7 act inactive, ADAM10 inh inactive, ADAM17 inh inactive and rCAG RNA binder inactive.
COc1ccc(-c2nc3c(Br)c(N)c(Br)cc3o2)cc1 was read as NR3A LBD binder inactive and AHR act 49.
For CN1C(=O)Cc2cc(S(=O)(=O)N3CCN(c4cccc(Cl)c4)CC3)ccc21 the results were NR3A LBD binder inactive, AHR act inactive, proKLK7 act inactive, ADAM10 inh inactive, ADAM17 inh inactive and rCAG RNA binder inactive.
O=C(COC(=O)C12CC3CC(CC(C3)C1)C2)Nc1nc2c(F)c(F)c(F)cc2s1 was read as NR3A LBD binder 29, AHR act inactive, proKLK7 act inactive, ADAM10 inh inactive, ADAM17 inh inactive and rCAG RNA binder inactive.
For COC(=O)c1ccc(NC(=O)Cn2c(-c3nonc3N)nc3ccccc32)cc1 the results were NR3A LBD binder inactive, AHR act inactive, proKLK7 act inactive, ADAM10 inh inactive, ADAM17 inh inactive and rCAG RNA binder inactive.
`Cn1cc(CCOCc2ccccn2)c2ccccc21` gave proKLK7 act inactive, ADAM10 inh inactive, ADAM17 inh inactive and rCAG RNA binder inactive.
C[C@H](NC(=O)c1[nH]cnc1C(=O)Nc1ccc(CNC(=O)OC(C)(C)C)cc1)C(=O)OC(C)(C)C was read as NR3A LBD binder inactive, AHR act inactive, proKLK7 act inactive, ADAM10 inh 22, ADAM17 inh 11 and rCAG RNA binder inactive.
For COc1ccc2c(c1)c1nnc(SCC(=O)NC3CC3)nc1n2C the results were NR3A LBD binder inactive, AHR act 72, proKLK7 act inactive, ADAM10 inh inactive, ADAM17 inh inactive and rCAG RNA binder inactive.
O=c1[nH]c(/C=C/c2cccc3ccccc23)nc2ccccc12 was read as NR3A LBD binder inactive, AHR act 56, proKLK7 act inactive, ADAM10 inh inactive, ADAM17 inh inactive and rCAG RNA binder inactive.
COc1ccc(S(=O)(=O)N2CCCC2CNC(=O)C(=O)NC2CCCCCC2)cc1 (configuration not stated) was read as NR3A LBD binder 17, AHR act inactive, proKLK7 act inactive, ADAM10 inh inactive, ADAM17 inh inactive and rCAG RNA binder inactive.
